Source: PubChem (National Center for Advancing Translational Sciences (NCATS))
A selection: hits, their analogues and other compounds. The true share with any hit is near 0.53%.
GLS inh: blocks human kidney-isoform glutaminase activity. O94925. GLS enzymatic activity, qHTS titration. Potency, µM (series often up to 45.5 µM), without a hit: top-dose activity change, negative = inhibition, hits mostly inhibitors. 410,000 tested, 0.21% active; further: potency means the concentration at half of the fitted maximal effect
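Human kidney-isoform GLS in 45 mM KH2PO4 pH 8.2, 0.02% Tween-20, with compound, started with 1mM L-Glutamine (added stock). Glutamate oxidase/HRP/Amplex red coupled fluorescence read at start and after 30 min at RT.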
PGK inhibitor: blocks T. brucei phosphoglycerate kinase; AID 602233; Potency, µM (highest dose often 57.5 µM), inactives show at the top dose activity change, negative = inhibition, usual class: inhibitors; 380,000 tested, 0.043% active; PGK/GAPDH coupled, Kinase-Glo luminescence, 60 min; further: potency means the concentration at half of the fitted maximal effect; nearly all actives have a fitted effect of over 60% in size
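Luminescent ATP detection (Kinase-Glo Plus) follows a 60-minute room-temperature incubation, with wells lacking PGK as controls. Buffer: 100 mM TEA (pH 7.6), 5 mM MgCl2, 0.01% Tween-20. Coupling enzyme GAPDH (100 nM final) supplies unstable 1,3-BPG in-well.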
PI4K2A inh: inhibitors of human PI4K2A; activity change, negative = inhibition, % at 76.9 µM; purified PI4K2A, ADP-Glo luminescence, 1 h; hits give low values; Q9BTU6; 420,000 tested, 0.13% active; in the data active means activity change below about -50%; inconclusive means mostly about -30% to -49%;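 further: -100% = wells without enzyme as full effect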
Target sequence (Q9BTU6 whole entry, looked up): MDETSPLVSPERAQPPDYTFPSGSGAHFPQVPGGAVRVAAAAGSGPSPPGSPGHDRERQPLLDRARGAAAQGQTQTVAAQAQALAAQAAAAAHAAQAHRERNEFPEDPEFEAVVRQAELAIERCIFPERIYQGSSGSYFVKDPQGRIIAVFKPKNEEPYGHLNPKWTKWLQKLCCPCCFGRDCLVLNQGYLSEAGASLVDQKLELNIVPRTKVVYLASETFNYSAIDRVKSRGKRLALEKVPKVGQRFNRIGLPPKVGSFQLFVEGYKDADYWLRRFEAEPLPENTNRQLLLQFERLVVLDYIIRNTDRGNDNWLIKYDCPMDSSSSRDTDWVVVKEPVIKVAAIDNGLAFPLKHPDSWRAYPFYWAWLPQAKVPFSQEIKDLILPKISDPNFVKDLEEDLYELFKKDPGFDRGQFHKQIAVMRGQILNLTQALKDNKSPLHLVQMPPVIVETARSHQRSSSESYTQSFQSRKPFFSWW
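Compounds are screened against recombinant PI4K2A using PI as substrate and ATP, the latter dispensed at 300 microM. Reactions run one hour at ambient temperature before ADP-Glo detection; full inhibition defined by wells lacking enzyme.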
USP1 inh: USP1/UAF1 (human) deubiquitinase inhibition; O94782; AID 743255; 390,000 tested, 0.23% active; Potency, µM (series often up to 57.1 µM), inactives show at the top dose activity change, negative = inhibition, most hits filed as inhibitors; recombinant USP1/UAF1, Ub-Rhodamine cleavage fluorescence; further: potency means the concentration at half of the fitted maximal effect; nearly all actives have a fitted effect of over 60% in size
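USP1/UAF1 complex at 1 nM was preincubated with compound for 15 min at room temperature, then Ub-Rho substrate (150nM final) was added. Fluorescence (480/540 nm) was read kinetically, 6 reads every 60 seconds.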
* hit, by the source's call; ! = repeats disagree. Unless noted, the call rests on the fitted dose curve; in most records, active means well fitted curve in the direction sought with a large enough effect; inconclusive means small, poorly fitted or top-dose-only effect, or another doubt; inactive means no such curve, though single readings can be large; an effect the other way counts as inactive or inconclusive. Unless noted, on the % scale 0 is the no-effect control and ±100 the full control effect.

`Fc1cccc(F)c1/C=N/NC(=S)Nc1cccnc1` gave GLS inh -12.6%, PGK inhibitor -0.1%, PI4K2A inh -2.1 and USP1 inh -18.9%.
`COC(CNC(=O)c1ccc2c3c(onc13)-c1ccccc1C2=O)OC` gave GLS inh 9.3%, PGK inhibitor -8.3%, PI4K2A inh inconclusive and USP1 inh 17.8µM*.
CCOc1ccc2nc(NC(=O)c3ccccc3)sc2c1 was read as GLS inh 1.3%, PGK inhibitor inconclusive, PI4K2A inh -57.9* and USP1 inh 2.9%.
O=Cc1ccccc1C=O was read as GLS inh 33.4% and PI4K2A inh -0.4.
For CC(CCc1ccc2c(c1)OCO2)NN (stereo unspecified) the results were GLS inh -4.6% and PI4K2A inh -2.4.
Screening CC1(C)SC2C(N3C(=O)C(c4ccccc4)NC3(C)C)C(=O)N2C1C(=O)O (stereo unspecified) returned GLS inh 28.2µM*.
`O=C1c2ccccc2C(=O)c2[nH]cnc21` gave GLS inh -3.3%, PGK inhibitor -14.1%, PI4K2A inh 1.4 and USP1 inh -18.2%.
`CC(=O)C1=C(c2ccccc2)NC(=S)NC1c1ccc(O)c(O)c1` (stereo unspecified) gave GLS inh 8.91µM*, PGK inhibitor -4.1%, PI4K2A inh 8.9 and USP1 inh 5.1%.
Screening COC(=O)c1cc(NC(=O)CC2SC(=Nc3ccccc3)N(CCc3c[nH]c4ccccc34)C2=O)cc(C(=O)OC)c1 (stereo unspecified) returned GLS inh 25.1µM*, PGK inhibitor -2.1%, PI4K2A inh 2.9 and USP1 inh -9.4%.
`CC(C)(C)c1cc(CCC(=O)NCCc2ccccn2)cc(C(C)(C)C)c1O` gave GLS inh 10µM*, PGK inhibitor -4.6%, PI4K2A inh -20.0 and USP1 inh -10.3%.
Screening Cc1cccc(-c2cccc3c4c([nH]c23)[C@@H]2C[C@H]3[C@@H](C(=O)N2CC4)[C@H](C)ON3C)c1 returned PI4K2A inh 5.4.
For COc1ccc(/C=N/Nc2nncn2N)cc1Br the results were GLS inh inconclusive, PGK inhibitor -10.6%, PI4K2A inh -53.6* and USP1 inh inconclusive.
Screening CC1=Nc2ccccc2/C1=C\c1nc(-c2ccc(F)cc2)oc1O returned GLS inh 5.3%, PGK inhibitor 4.4%, PI4K2A inh 4.5 and USP1 inh 28.2µM*.
CC#CCC(C)[C@H](O)/C=C/C1[C@H](O)C[C@@H]2C/C(=C\CCCC(=O)O)C[C@H]12 (stereo partly specified) was read as GLS inh -6.7%.
CC(=O)C1=C(c2ccccc2)NC(=O)NC1c1ccc2c(c1)OCO2 (stereo unspecified) was read as GLS inh 4.3%, PGK inhibitor -4.5%, PI4K2A inh 1.1 and USP1 inh -5.5%.
O=C1c2cccc3c(N4CCCCC4)ccc(c23)C(=O)N1c1ccccc1O was read as GLS inh 10.0%, PGK inhibitor inactive, PI4K2A inh 1.9 and USP1 inh 28.2µM*.
`NC1=C(Br)C(=O)c2ncccc2C1=O` gave GLS inh -0.1%, PGK inhibitor -3.3%, PI4K2A inh inconclusive and USP1 inh 4.47µM*.
`Cc1ccccc1C(=O)Nc1ccc(C(=O)N2CCCC(O)c3cc(Cl)ccc32)c(C)c1` (stereo unspecified) gave GLS inh 0.5% and PI4K2A inh 0.7.
`O=c1nc(/C=C/c2ccc(O)c(O)c2)oc2ccccc12` gave GLS inh 5.62µM*, PGK inhibitor -5.7%, PI4K2A inh 2.7 and USP1 inh -17.5%.
`CCOc1ccc(-c2nc3c(C#N)c[nH]n3c2NC2CCCC2)cc1` gave GLS inh 14.1µM*, PGK inhibitor 3.8%, PI4K2A inh 1.2 and USP1 inh -21.0%.
`CC(=NCc1cccnc1)C1=C(O)c2ccccc2C1=O` gave GLS inh -14.6%, PGK inhibitor -7.7%, PI4K2A inh -53.6* and USP1 inh -16.2%.
